# In all, about 390,000 compounds went through this assay and about 910 (0.23%) were called active. Another 5% or so got no clear call; they are omitted. The calls are words filed in the database; no cut-off is given here. This excerpt belongs to a sample that is enriched for actives.
# Target: T1, Ubiquitin carboxyl-terminal hydrolase 1 (Homo sapiens) (UniProt O94782)
# T1 sequence (whole entry): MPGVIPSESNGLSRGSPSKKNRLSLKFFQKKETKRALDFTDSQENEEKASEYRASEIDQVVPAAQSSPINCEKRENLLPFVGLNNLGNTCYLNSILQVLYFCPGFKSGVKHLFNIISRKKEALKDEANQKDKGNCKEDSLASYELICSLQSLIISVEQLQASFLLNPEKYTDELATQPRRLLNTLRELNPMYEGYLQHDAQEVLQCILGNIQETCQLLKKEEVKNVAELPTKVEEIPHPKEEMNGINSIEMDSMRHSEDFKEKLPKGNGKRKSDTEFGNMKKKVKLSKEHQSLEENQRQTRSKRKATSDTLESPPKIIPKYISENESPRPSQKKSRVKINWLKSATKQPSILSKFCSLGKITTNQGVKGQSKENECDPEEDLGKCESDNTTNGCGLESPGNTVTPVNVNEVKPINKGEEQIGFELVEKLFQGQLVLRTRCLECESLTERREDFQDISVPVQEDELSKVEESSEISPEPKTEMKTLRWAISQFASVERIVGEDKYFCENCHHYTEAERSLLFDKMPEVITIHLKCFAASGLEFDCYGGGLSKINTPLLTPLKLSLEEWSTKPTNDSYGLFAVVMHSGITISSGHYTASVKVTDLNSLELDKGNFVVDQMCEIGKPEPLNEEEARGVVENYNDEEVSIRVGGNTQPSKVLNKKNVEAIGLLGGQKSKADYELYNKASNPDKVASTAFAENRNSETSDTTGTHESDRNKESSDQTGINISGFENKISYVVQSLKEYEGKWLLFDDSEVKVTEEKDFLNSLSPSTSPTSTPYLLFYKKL
# Experiment: Inhibitors of USP1/UAF1: Primary Screen.
# Format: functional
row,Compound,Potency
1,CCOC(=O)C(C)C(C)=O (stereo unspecified),355 µM (active)
